Records with an inconclusive call do not appear. Activity calls are given as the source filed them. Calls come from the whole dose curve; as a rule, active = well fitted inhibition curve with a large enough effect; inconclusive = small, poorly fitted or top-dose-only effect; inactive = flat fitted curve, though single readings scatter.
Assays:
Experiment in all cases: qHTS profiling for inhibitors of Plasmodium falciparum proliferation (AID 504749); note: nearly all actives have a fitted effect of over 60% in size
Settings in all cases: P. falciparum in erythrocytes, SYBR Green DNA, 72 h; series mostly up to 28.7 µM
CP260 = tested on: CP260
Method in brief: (§1)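 P. falciparum-infected erythrocytes (0.3% parasitemia, 2.5% hematocrit) incubated with compound 72 h at 37 C, 5% CO2. Parasite DNA detected by SYBR Green after lysis, overnight at room temperature; normalised to 0.29 uM artemisinin and DMSO.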

CP262 = tested on: CP262
Method in brief: as §1

CP265 = tested on: CP265
Method in brief: as §1

CP266 = tested on: CP266
Method in brief: as §1

CP268 = tested on: CP268
Method in brief: as §1

CP269 = tested on: CP269
Method in brief: as §1

CP286 = tested on: CP286
Method in brief: as §1

CP291 = tested on: CP291
Method in brief: as §1

CP297 = tested on: CP297
Method in brief: as §1

CP305 = tested on: CP305
Method in brief: as §1

Measured: Potency

C=CCNC(N)=S
inactive: all assays above

CCOC(=O)c1cccnc1
inactive: all assays above

CN1C(C)(C)CCCC1(C)C
inactive: all assays above

NS(=O)(=O)c1cc(-c2nn[nH]n2)c(NCc2cccs2)cc1Cl
inactive: all assays above

COc1cc(O)cc(O)c1
inactive: all assays above

Cc1cccc(C)c1NC(=O)CC12CCCN1CCC2
inactive: all assays above

CCN(CC)CC1CCCCN1CC(=O)N1c2ccccc2C(=O)Nc2cccnc21 (stereo not given)
inactive: all assays above

O=C1CC[C@@H](C(=O)O)N1
inactive: all assays above

CN(C(=O)c1c(O)c2ccccc2n(C)c1=O)c1ccccc1
inactive: all assays above

FC(F)(F)C(Cl)Br (stereo not given)
inactive: all assays above

CC(=O)Nc1cccc(O)c1
inactive: all assays above

Cc1cc(=O)[nH]c(=S)[nH]1
inactive: all assays above

Cc1ccc(S(=O)(=O)NC(=O)NC2CCCCCCC2)cc1
inactive: all assays above

CC(=O)N[C@@H](Cc1ccc(O)cc1)C(=O)O
inactive: all assays above

CCCC(O)C(CC)CO (stereo not given)
inactive: all assays above

O=C(NCCCN1CCOCC1)c1ccc(Cl)cc1
inactive: all assays above

CCCCCCCCCCCCCCCCCCO
inactive: all assays above

CC(CSC(=O)c1ccccc1)C(=O)N1C[C@@H](Sc2ccccc2)C[C@H]1C(=O)O (stereo not given in full)
inactive: all assays above

COC(=O)c1ccccc1C(=O)c1ccc(OCCN2CCCCC2)cc1
inactive: all assays above

CCCCCC(N)=O
inactive: all assays above

O[C@@H]1CO[C@H]2[C@@H]1OC[C@@H]2O
inactive: all assays above

CC(C)C[C@@H](N)C(=O)O
inactive: all assays above

O=C(O)c1ccccc1OP(=O)(O)O
inactive: all assays above

O=S1(=O)OC(c2ccc(O)cc2)(c2ccc(O)cc2)c2ccccc21
inactive: all assays above

Nc1ccc(C(=O)Oc2ccccc2)c(O)c1
inactive: all assays above

O=C(O)Cn1c(C(=O)Nc2nc(-c3ccccc3Cl)cs2)cc2ccccc21
inactive: all assays above

CCCNC(C)(C)COC(=O)c1ccccc1
inactive: all assays above

NNC(=O)CP(=O)(c1ccccc1)c1ccccc1
inactive: all assays above

Nc1ccc(S(=O)(=O)c2ccc(N)cc2)cc1
inactive: all assays above

O=C(O)c1ccc[n+]([O-])c1
inactive: all assays above

NC(=O)NS(=O)(=O)c1ccc(N)cc1
inactive: all assays above

CC(C)CCOC(=O)c1ccc(N(C)C)cc1
inactive: all assays above

Nc1ccncc1N
inactive: all assays above

Cc1ccccc1N=Nc1ccc(N=Nc2c(O)ccc3ccccc23)c(C)c1
inactive: all assays above

C[N+](C)(C)CC[N+]1(C)Cc2c(Cl)c(Cl)c(Cl)c(Cl)c2C1
inactive: all assays above

CC(C)(C)C(=O)OCOC(=O)[C@@H]1N2C(=O)[C@@H](NC(=O)[C@H](N)c3ccccc3)[C@H]2SC1(C)C
inactive: all assays above

Cc1cccc(C(=O)O)c1O
inactive: all assays above

Cc1cccc(Nc2ccccc2C(=O)O)c1C
inactive: all assays above

CCCCOC(=O)c1ccc(N)cc1
inactive: all assays above

NC(N)=NCCN1CCCCCCC1
inactive: all assays above

CC(C)CCCC(C)CCCC(C)CCCCC(C)CCCC(C)CCCC(C)C (stereo not given)
inactive: all assays above

Cc1cc(C)nc(NS(=O)(=O)c2ccc(N)cc2)n1
inactive: all assays above

O=C(O)CNC(=O)c1ccccc1I
inactive: all assays above

O=C1c2cccc(O)c2C(=O)c2c(O)cccc21
inactive: all assays above

O=C(CCBr)N1CCN(C(=O)CCBr)CC1
inactive: all assays above

CC(=O)OCC(COC(C)=O)OC(C)=O
inactive: all assays above

O=C(O)CCC(=O)O
inactive: all assays above

CNCc1ccccc1
inactive: all assays above

C[C@@H]1CCC[C@H](C)N1
inactive: all assays above

CC(=O)Oc1cccc(C)c1
inactive: all assays above

From PubChem BioAssay (NCATS)
